Reference: PubChem BioAssay AID1159580 (chemical genetic matrix, 2015)
Among all 5,500 compounds or so, about 2,000 (36%) were called active. Not shown: some 18% with an inconclusive outcome. No stated cut-off is given here; in the data, active means normalized growth mostly below about 0.91 (no sharp cut-off); inconclusive means no clear call, values can overlap the other calls; inactive means mostly above about 0.92. The list shows a part of the results.

Test: chemical genetic growth profiling, strain panel (AID 1159580);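 further: tested at 20 µM; growth read once vehicle control cultures reached saturation at 30 °C; 1 = growth at the plate median or of vehicle wells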
Conditions: growth OD

Measured: normalized growth

C[C@H]1[C@H](C)CC[C@]2(C(=O)O)CC[C@]3(C)C(=CCC4[C@@]5(C)C[C@@H](O)[C@H](O)[C@@](C)(CO)C5[C@H](O)C[C@]43C)[C@H]12 (stereo partly drawn)
active: S. cerevisiae deletion strains, locus YKL009W, strain mrt4, stronger effect = lower value 1.55 [resistant] | S. cerevisiae deletion strains, locus YKL068W, stronger effect = lower value 1.23 [resistant] | S. cerevisiae deletion strains, locus YKL085W, strain MDH1 (second series), stronger effect = lower value 1.3 [resistant] | S. cerevisiae deletion strains, locus YKL085W, strain MDH1, stronger effect = lower value 1.3 [resistant] | S. cerevisiae deletion strains, locus YKR001C, strain vps1, stronger effect = lower value 0.855 | S. cerevisiae deletion strains, locus YLR113W, strain HOG1, stronger effect = lower value 0.673 | S. cerevisiae deletion strains, locus YNL271C, strain bni1, stronger effect = lower value 0.907 | S. cerevisiae deletion strains, locus YNL298W, strain CLA4, stronger effect = lower value 0.869 | S. cerevisiae deletion strains, locus YNR052C, strain pop2, stronger effect = lower value 0.914
inactive: S. cerevisiae deletion strains, locus YJR066W, strain TOR1, stronger effect = lower value 0.909 | S. cerevisiae deletion strains, locus YKL160W, strain elf1, stronger effect = lower value 0.958 | S. cerevisiae deletion strains, locus YKR026C, strain gcn3, stronger effect = lower value 0.962 | S. cerevisiae deletion strains, locus YKR091W, strain srl3, stronger effect = lower value 0.965 | S. cerevisiae deletion strains, locus YLL001W, strain dnm1, stronger effect = lower value 0.964 | S. cerevisiae deletion strains, locus YLL026W, stronger effect = lower value 0.97 | S. cerevisiae deletion strains, locus YLL041C, strain sdh2, stronger effect = lower value 0.966 | S. cerevisiae deletion strains, locus YLR027C, strain aat2, stronger effect = lower value 0.96 | S. cerevisiae deletion strains, locus YLR039C, strain RIC1, stronger effect = lower value 0.799 | S. cerevisiae deletion strains, locus YLR058C, strain SHM2, stronger effect = lower value 0.993 | S. cerevisiae deletion strains, locus YLR102C, strain apc9, stronger effect = lower value 0.976 | S. cerevisiae deletion strains, locus YLR221C, strain rsa3, stronger effect = lower value 0.922 | S. cerevisiae deletion strains, locus YLR258W, strain gsy2, stronger effect = lower value 0.968 | S. cerevisiae deletion strains, locus YLR262C, strain YPT6 (second series), stronger effect = lower value 0.919 | S. cerevisiae deletion strains, locus YLR262C, strain YPT6, stronger effect = lower value 0.872 | S. cerevisiae deletion strains, locus YLR268W, strain sec22, stronger effect = lower value 0.932 | S. cerevisiae deletion strains, locus YLR320W, strain mms22, stronger effect = lower value 0.928 | S. cerevisiae deletion strains, locus YLR330W, strain CHS5, stronger effect = lower value 0.958 | S. cerevisiae deletion strains, locus YLR342W, strain FKS1 (second series), stronger effect = lower value 0.915 | S. cerevisiae deletion strains, locus YLR342W, strain FKS1, stronger effect = lower value 0.982 | S. cerevisiae deletion strains, locus YLR357W, strain rsc2, stronger effect = lower value 0.921 | S. cerevisiae deletion strains, locus YLR370C, strain arc18, stronger effect = lower value 0.967 | S. cerevisiae deletion strains, locus YLR371W, strain rom2, stronger effect = lower value 0.921 | S. cerevisiae deletion strains, locus YLR384C, strain iki3, stronger effect = lower value 0.964 | S. cerevisiae deletion strains, locus YLR418C, strain cdc73, stronger effect = lower value 0.901 | S. cerevisiae deletion strains, locus YML016C, strain PPZ1, stronger effect = lower value 0.99 | S. cerevisiae deletion strains, locus YML032C, strain rad52, stronger effect = lower value 0.959 | S. cerevisiae deletion strains, locus YML120C, strain ndi1, stronger effect = lower value 0.951 | S. cerevisiae deletion strains, locus YML124C, strain tub3, stronger effect = lower value 0.963 | S. cerevisiae deletion strains, locus YMR058W, strain fet3, stronger effect = lower value 0.972 | S. cerevisiae deletion strains, locus YMR078C, strain ctf18, stronger effect = lower value 0.979 | S. cerevisiae deletion strains, locus YMR125W, strain sto1, stronger effect = lower value 0.966 | S. cerevisiae deletion strains, locus YMR129W, stronger effect = lower value 0.962 | S. cerevisiae deletion strains, locus YMR205C, strain PFK2, stronger effect = lower value 0.909 | S. cerevisiae deletion strains, locus YMR223W, strain ubp8, stronger effect = lower value 0.905 | S. cerevisiae deletion strains, locus YMR231W, strain pep5, stronger effect = lower value 0.978 | S. cerevisiae deletion strains, locus YMR307W, strain GAS1, stronger effect = lower value 0.6 | S. cerevisiae deletion strains, locus YNL067W, strain RPL9B, stronger effect = lower value 0.942 | S. cerevisiae deletion strains, locus YNL071W, strain lat1, stronger effect = lower value 0.973 | S. cerevisiae deletion strains, locus YNL183C, strain NPR1, stronger effect = lower value 0.905 | S. cerevisiae deletion strains, locus YNL209W, strain ssb2, stronger effect = lower value 0.961 | S. cerevisiae deletion strains, locus YNL233W, strain BNI4, stronger effect = lower value 0.927 | S. cerevisiae deletion strains, locus YNL248C, strain rpa49, stronger effect = lower value 0.964 | S. cerevisiae deletion strains, locus YNL250W, strain rad50, stronger effect = lower value 0.98 | S. cerevisiae deletion strains, locus YNL307C, strain MCK1, stronger effect = lower value 0.994 | S. cerevisiae deletion strains, locus YNL322C, strain KRE1 (second series), stronger effect = lower value 0.98 | S. cerevisiae deletion strains, locus YNL322C, strain KRE1, stronger effect = lower value 0.984 | S. cerevisiae deletion strains, locus YNR049C, strain mso1, stronger effect = lower value 0.987 | S. cerevisiae deletion strains, locus YOL006C, strain TOP1, stronger effect = lower value 0.915 | S. cerevisiae deletion strains, locus YOL012C, strain htz1 0.605 | S. cerevisiae deletion strains, locus YOL147C, strain pex11, stronger effect = lower value 0.985 | S. cerevisiae deletion strains, locus YOR001W, strain rrp6, stronger effect = lower value 0.907 | S. cerevisiae deletion strains, locus YOR061W, strain CKA2, stronger effect = lower value 0.994 | S. cerevisiae deletion strains, locus YOR069W, strain VPS5, stronger effect = lower value 0.998 | S. cerevisiae deletion strains, locus YOR070C, strain gyp1, stronger effect = lower value 0.966 | S. cerevisiae deletion strains, locus YOR080W, strain dia2, stronger effect = lower value 0.967 | S. cerevisiae deletion strains, locus YOR083W, strain WHI5, stronger effect = lower value 0.954 | S. cerevisiae deletion strains, locus YOR106W, strain vam3, stronger effect = lower value 0.972 | S. cerevisiae deletion strains, locus YOR136W, strain idh2, stronger effect = lower value 0.931 | S. cerevisiae deletion strains, locus YOR144C, strain elg1, stronger effect = lower value 0.958 | S. cerevisiae deletion strains, locus YOR184W, strain ser1, stronger effect = lower value 0.946 | S. cerevisiae deletion strains, locus YOR231W, strain MKK1, stronger effect = lower value 0.982 | S. cerevisiae deletion strains, locus YOR265W, strain rbl2, stronger effect = lower value 0.98 | S. cerevisiae deletion strains, locus YOR270C, strain vph1, stronger effect = lower value 0.851 | S. cerevisiae deletion strains, locus YOR290C, strain snf2, stronger effect = lower value 0.971 | S. cerevisiae deletion strains, locus YOR316C, strain cot1, stronger effect = lower value 0.962 | S. cerevisiae deletion strains, locus YPL051W, strain arl3, stronger effect = lower value 0.959 | S. cerevisiae deletion strains, locus YPL055C, strain LGE1, stronger effect = lower value 0.938 | S. cerevisiae deletion strains, locus YPL078C, strain atp4, stronger effect = lower value 0.984 | S. cerevisiae deletion strains, locus YPL106C, strain sse1, stronger effect = lower value 0.895 | S. cerevisiae deletion strains, locus YPL240C, strain hsp82, stronger effect = lower value 0.953 | S. cerevisiae deletion strains, locus YPL241C, strain CIN2, stronger effect = lower value 1 | S. cerevisiae deletion strains, locus YPL256C, strain CLN2, stronger effect = lower value 0.958 | S. cerevisiae deletion strains, locus YPR119W, strain clb2, stronger effect = lower value 0.978 | S. cerevisiae deletion strains, locus YPR141C, strain kar3, stronger effect = lower value 0.974 | S. cerevisiae deletion strains, locus YPR163C, strain tif3, stronger effect = lower value 0.969 | S. cerevisiae deletion strains, locus YPR167C, strain met16, stronger effect = lower value 0.974 | S. cerevisiae deletion strains, strain wtn01, stronger effect = lower value 0.94 | S. cerevisiae strains, strain wild type, stronger effect = lower value 0.961
